Results reported in PubChem BioAssay AID1159580 (chemical genetic matrix, 2015).
In all, about 5,500 compounds went through this assay and about 2,000 (36%) were called active. Roughly 18% stayed inconclusive and do not appear here. Cut-off read from the data, not from the text of the source: active = normalized growth mostly below about 0.91 (no sharp cut-off); inconclusive = no clear call, values can overlap the other calls; inactive = mostly above about 0.92. The list shows a part of the results.

Assay: chemical genetic growth profiling, strain panel (AID 1159580);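 note: tested at 20 µM; growth read once vehicle control cultures reached saturation at 30 °C; 1 = growth at the plate median or of vehicle wells; lower values mean less growth of the strain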
Details: growth OD

Measured: normalized growth

COc1cc2c(cc1OC)C1(O)C(=O)c3ccc(O)c(C(=O)O)c3OC1CO2 (stereo not drawn)
inactive: S. cerevisiae deletion strains, locus YKL009W, strain mrt4, stronger effect = lower value 1.06 | S. cerevisiae deletion strains, locus YKL068W, stronger effect = lower value 0.983 | S. cerevisiae deletion strains, locus YKL085W, strain MDH1 (second series), stronger effect = lower value 0.975 | S. cerevisiae deletion strains, locus YKL085W, strain MDH1, stronger effect = lower value 0.975 | S. cerevisiae deletion strains, locus YKL160W, strain elf1, stronger effect = lower value 0.984 | S. cerevisiae deletion strains, locus YKL190W, strain CNB1, stronger effect = lower value 0.991 | S. cerevisiae deletion strains, locus YKR001C, strain vps1, stronger effect = lower value 1.01 | S. cerevisiae deletion strains, locus YKR026C, strain gcn3, stronger effect = lower value 0.99 | S. cerevisiae deletion strains, locus YKR091W, strain srl3, stronger effect = lower value 0.992 | S. cerevisiae deletion strains, locus YLL001W, strain dnm1, stronger effect = lower value 1 | S. cerevisiae deletion strains, locus YLL026W, stronger effect = lower value 0.993 | S. cerevisiae deletion strains, locus YLL041C, strain sdh2, stronger effect = lower value 0.998 | S. cerevisiae deletion strains, locus YLR027C, strain aat2, stronger effect = lower value 0.998 | S. cerevisiae deletion strains, locus YLR039C, strain RIC1, stronger effect = lower value 1.08 | S. cerevisiae deletion strains, locus YLR058C, strain SHM2, stronger effect = lower value 1.01 | S. cerevisiae deletion strains, locus YLR102C, strain apc9, stronger effect = lower value 0.975 | S. cerevisiae deletion strains, locus YLR113W, strain HOG1, stronger effect = lower value 0.982 | S. cerevisiae deletion strains, locus YLR221C, strain rsa3, stronger effect = lower value 1.02 | S. cerevisiae deletion strains, locus YLR258W, strain gsy2, stronger effect = lower value 0.99 | S. cerevisiae deletion strains, locus YLR262C, strain YPT6 (second series), stronger effect = lower value 1.02 | S. cerevisiae deletion strains, locus YLR262C, strain YPT6, stronger effect = lower value 1.08 | S. cerevisiae deletion strains, locus YLR268W, strain sec22, stronger effect = lower value 1.02 | S. cerevisiae deletion strains, locus YLR320W, strain mms22, stronger effect = lower value 1.01 | S. cerevisiae deletion strains, locus YLR330W, strain CHS5, stronger effect = lower value 1 | S. cerevisiae deletion strains, locus YLR342W, strain FKS1, stronger effect = lower value 1.02 | S. cerevisiae deletion strains, locus YLR357W, strain rsc2, stronger effect = lower value 0.987 | S. cerevisiae deletion strains, locus YLR370C, strain arc18, stronger effect = lower value 0.988 | S. cerevisiae deletion strains, locus YLR371W, strain rom2, stronger effect = lower value 1 | S. cerevisiae deletion strains, locus YLR384C, strain iki3, stronger effect = lower value 0.985 | S. cerevisiae deletion strains, locus YLR418C, strain cdc73, stronger effect = lower value 1 | S. cerevisiae deletion strains, locus YML016C, strain PPZ1, stronger effect = lower value 1.01 | S. cerevisiae deletion strains, locus YML032C, strain rad52, stronger effect = lower value 1.01 | S. cerevisiae deletion strains, locus YML120C, strain ndi1, stronger effect = lower value 1 | S. cerevisiae deletion strains, locus YML124C, strain tub3, stronger effect = lower value 0.99 | S. cerevisiae deletion strains, locus YMR058W, strain fet3, stronger effect = lower value 0.995 | S. cerevisiae deletion strains, locus YMR078C, strain ctf18, stronger effect = lower value 0.992 | S. cerevisiae deletion strains, locus YMR125W, strain sto1, stronger effect = lower value 0.983 | S. cerevisiae deletion strains, locus YMR129W, stronger effect = lower value 0.987 | S. cerevisiae deletion strains, locus YMR205C, strain PFK2, stronger effect = lower value 1.02 | S. cerevisiae deletion strains, locus YMR223W, strain ubp8, stronger effect = lower value 0.98 | S. cerevisiae deletion strains, locus YMR231W, strain pep5, stronger effect = lower value 0.994 | S. cerevisiae deletion strains, locus YMR307W, strain GAS1, stronger effect = lower value 1.18 | S. cerevisiae deletion strains, locus YNL067W, strain RPL9B, stronger effect = lower value 0.977 | S. cerevisiae deletion strains, locus YNL071W, strain lat1, stronger effect = lower value 0.991 | S. cerevisiae deletion strains, locus YNL128W, strain TEP1, stronger effect = lower value 1 | S. cerevisiae deletion strains, locus YNL153C, strain GIM3, stronger effect = lower value 0.991 | S. cerevisiae deletion strains, locus YNL183C, strain NPR1, stronger effect = lower value 0.94 | S. cerevisiae deletion strains, locus YNL209W, strain ssb2, stronger effect = lower value 0.989 | S. cerevisiae deletion strains, locus YNL233W, strain BNI4, stronger effect = lower value 0.996 | S. cerevisiae deletion strains, locus YNL248C, strain rpa49, stronger effect = lower value 0.974 | S. cerevisiae deletion strains, locus YNL250W, strain rad50, stronger effect = lower value 0.968 | S. cerevisiae deletion strains, locus YNL271C, strain bni1, stronger effect = lower value 0.99 | S. cerevisiae deletion strains, locus YNL298W, strain CLA4, stronger effect = lower value 0.985 | S. cerevisiae deletion strains, locus YNL307C, strain MCK1, stronger effect = lower value 0.984 | S. cerevisiae deletion strains, locus YNL322C, strain KRE1 (second series), stronger effect = lower value 1.01 | S. cerevisiae deletion strains, locus YNL322C, strain KRE1, stronger effect = lower value 0.988 | S. cerevisiae deletion strains, locus YNR049C, strain mso1, stronger effect = lower value 0.996 | S. cerevisiae deletion strains, locus YNR052C, strain pop2, stronger effect = lower value 0.999 | S. cerevisiae deletion strains, locus YOL006C, strain TOP1, stronger effect = lower value 1.38 | S. cerevisiae deletion strains, locus YOL012C, strain htz1 0.856 | S. cerevisiae deletion strains, locus YOL147C, strain pex11, stronger effect = lower value 0.995 | S. cerevisiae deletion strains, locus YOR001W, strain rrp6, stronger effect = lower value 1.02 | S. cerevisiae deletion strains, locus YOR061W, strain CKA2, stronger effect = lower value 1.05 | S. cerevisiae deletion strains, locus YOR069W, strain VPS5, stronger effect = lower value 0.989 | S. cerevisiae deletion strains, locus YOR070C, strain gyp1, stronger effect = lower value 0.984 | S. cerevisiae deletion strains, locus YOR080W, strain dia2, stronger effect = lower value 0.998 | S. cerevisiae deletion strains, locus YOR083W, strain WHI5, stronger effect = lower value 0.999 | S. cerevisiae deletion strains, locus YOR106W, strain vam3, stronger effect = lower value 0.997 | S. cerevisiae deletion strains, locus YOR136W, strain idh2, stronger effect = lower value 1 | S. cerevisiae deletion strains, locus YOR144C, strain elg1, stronger effect = lower value 0.994 | S. cerevisiae deletion strains, locus YOR184W, strain ser1, stronger effect = lower value 1.07 | S. cerevisiae deletion strains, locus YOR231W, strain MKK1, stronger effect = lower value 0.989 | S. cerevisiae deletion strains, locus YOR265W, strain rbl2, stronger effect = lower value 1.01 | S. cerevisiae deletion strains, locus YOR270C, strain vph1, stronger effect = lower value 1.01 | S. cerevisiae deletion strains, locus YOR290C, strain snf2, stronger effect = lower value 0.978 | S. cerevisiae deletion strains, locus YOR316C, strain cot1, stronger effect = lower value 0.976 | S. cerevisiae deletion strains, locus YPL051W, strain arl3, stronger effect = lower value 0.982 | S. cerevisiae deletion strains, locus YPL078C, strain atp4, stronger effect = lower value 0.98 | S. cerevisiae deletion strains, locus YPL106C, strain sse1, stronger effect = lower value 0.991 | S. cerevisiae deletion strains, locus YPL240C, strain hsp82, stronger effect = lower value 0.977 | S. cerevisiae deletion strains, locus YPL241C, strain CIN2, stronger effect = lower value 0.983 | S. cerevisiae deletion strains, locus YPL256C, strain CLN2, stronger effect = lower value 0.95 | S. cerevisiae deletion strains, locus YPR119W, strain clb2, stronger effect = lower value 0.973 | S. cerevisiae deletion strains, locus YPR141C, strain kar3, stronger effect = lower value 0.96 | S. cerevisiae deletion strains, locus YPR163C, strain tif3, stronger effect = lower value 0.997 | S. cerevisiae deletion strains, locus YPR167C, strain met16, stronger effect = lower value 1 | S. cerevisiae deletion strains, strain wtn01, stronger effect = lower value 1.03 | S. cerevisiae strains, strain wild type, stronger effect = lower value 1.04
